# From PubChem BioAssay
# Assay: probe aDKK1 binding to arrayed compounds – biochemical, biotinylated probe, 635/667 nm fluorescence, primary screen (AID 1099);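 note: score merges 667nm spot fluorescence with signal to noise across triplicate slides; reference of the scale not given here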
# Conditions: small-molecule microarray, higher = more signal
row,Compound,composite z-score
1,CCCC1(C(=O)OC)C=C2C(=C(C)C(=O)C2C)CN1 (stereo not given),0.719
2,NCCCCCNC(=O)[C@@H]1C[C@@H]2C(=O)N[C@@H](CCCCN)C(=O)N2[C@@H]1c1ccc(O)cc1,0.899
3,CCCN1C(=O)[C@]2(Cc3ccccc31)N=C(c1ccc(OCCCO)cc1)O[C@@H]2c1ccccc1,0.0194
4,CCN(CC)c1ccc(N2CC=CC34O[C@@H]5/C=C\CCCOC(=O)C5[C@H]3C(=O)N(C(C)CO)[C@@H]4C2=O)cc1 (stereo not given in full),-0.213
5,NC(=O)[C@H]1[C@@H]2C(=O)O[C@@H](c3ccccc3)[C@@H](c3ccccc3)N2[C@@H](c2ccc(OCCO)cc2)[C@]12C(=O)Nc1ccc(C#CCCO)cc12,0.313
6,CC(C)C(CO)N1C(=O)[C@@H]2[C@H]3C(=O)OCC=C[C@H]3OC23C=CCN(c2ccc(Cl)cc2)C(=O)[C@@H]13 (stereo not given in full),-0.0517
7,C=CCNC(=O)[C@@H]1[C@H]2C(=O)O[C@H](c3ccccc3)[C@H](c3ccccc3)N2[C@H](c2ccccc2OCCO)[C@@]12C(=O)Nc1ccc(C#CCC(C(=O)OC)C(=O)OC)cc12,-0.319
8,COc1ccc(C#Cc2ccc3c(c2)[C@]2(C(=O)N3)[C@H](C(=O)O)[C@H]3C(=O)O[C@H](c4ccccc4)[C@H](c4ccccc4)N3[C@@H]2c2ccc(O)cc2)cc1,0.734
9,CCCC[C@@H](O)C1=C(COC)C[C@H]2C(=O)N(Cc3ccccc3)C(=O)[C@H]2[C@H]1CO,-0.449
10,COC(=O)[C@@]1(Cc2ccc(F)cc2)[C@H]2c3cc(C(=O)N4CCCC4)n(Cc4ccc(C)c(F)c4F)c3C[C@H]2CN1C(=O)c1ccccc1,0.902
11,C=CCNC(=O)[C@@H]1[C@H]2C(=O)O[C@H](c3ccccc3)[C@H](c3ccccc3)N2[C@H](c2ccc(O)cc2)[C@@]12C(=O)N(C(=O)OCCOC)c1ccc(C#CC3=CCCCC3)cc12,-0.122
12,C#Cc1cc2ccccc2oc1=O,-0.265
13,COc1cc(NN2C(C(O)c3cc(OC)c(OC)c(OC)c3)C=CC3C(=O)N(C)C(=O)C32)cc(OC)c1OC (stereo not given),0.171
14,CO[C@H]1O[C@H](CO)[C@@H](OC(=O)Nc2ccccc2)[C@H](OC(=O)c2cc3ccccc3[nH]2)[C@H]1OC(=O)c1cc2ccccc2[nH]1,0.576
15,CCOC(=O)C[C@H]1[C@H](OC(=O)Cc2ccc3c(c2)OCO3)[C@@H](NC(=O)c2ccc3ccccc3n2)c2cc(OCCCO)ccc2N1C(=O)c1ccc2ccccc2n1,0.0134
16,COc1ccc(C#Cc2ccc3c(c2)[C@]2(C(=O)N3)[C@H](c3ccc(OCCO)cc3)N3[C@H](c4ccccc4)[C@H](c4ccccc4)OC(=O)[C@H]3[C@@H]2C(=O)NC[C@H](O)c2ccccc2)cc1,0.0477
17,NCCCCCNC(=O)[C@H]1C[C@H]2C(=O)N3CCC[C@H]3C(=O)N2[C@H]1c1cccc(OCCO)c1,0.583
18,CO[C@H]1O[C@H](CO)[C@@H](OC(=O)Nc2ccc(Br)cc2)[C@@H]2OC(=O)[C@@H](Cc3ccccc3)C/C=C/C[C@H](Cc3ccccc3)C(=O)O[C@@H]12,-0.139

row,Compound,composite z-score
1,CCOC(=O)[C@@H]1CCCCN1C(=O)C(=O)OC,-0.0335
2,O=C(Cc1ccccc1)[C@H]1C2C=CCCC(c3ccccc3)=C2CN1Cc1ccccc1 (stereo not given in full),-0.138
3,CCOC(=O)C[C@H]1[C@H](OC(=O)Cc2ccc3c(c2)OCO3)[C@@H](NC(=O)C2CCCCC2)c2cc(OCCCO)ccc2N1C(=O)c1ccccc1,-0.173
4,C=C[C@H](C)[C@H](OC(=O)Nc1ccc(SC)cc1)c1ccc(OCCO)cc1,0.157
5,CCCCC(CC)C(O)C1C=CC2C(=O)N(c3ccccc3)C(=O)C2N1Nc1ccccc1F (stereo not given),0.36
6,Cc1ccc(C(C)CC(O)C2C=CC3C(=O)N(c4ccccc4)C(=O)C3N2Nc2ccccc2)o1 (stereo not given),1.01
7,CCOC(=O)C1=C[C@@H](C(C)(C)C)N(S(=O)(=O)c2ccc(C)cc2)[C@H]1c1cccc2ccccc12,0.166
8,CC(C)N1C(=O)C[C@@](C(=O)NC2CC2)(c2ccc([N+](=O)[O-])cc2)[C@H]1c1ccc(CO)cc1,0.34
9,COC(=O)c1c(CC[C@@H](CO)NC(=O)N2CCC[C@H]2Cn2cc(C3(O)CCCCC3)nn2)oc(C(C)=O)c1C(=O)OC,-0.152
10,NC(=O)NCC#Cc1ccc2c(c1)[C@]1(C(=O)N2)[C@H](c2ccccc2OCCO)N2[C@H](c3ccccc3)[C@H](c3ccccc3)OC(=O)[C@H]2[C@@H]1C(=O)NC[C@H](O)c1ccccc1,-0.224
11,CN(C)C(=O)[C@]1(CCC(=O)OC(C)(C)C)N=C(c2ccc(OCCCO)cc2)O[C@@H]1c1ccccc1CN=[N+]=[N-],-0.594
12,Cc1ccccc1C(O)C1C=CC2C(=O)NC(=O)C2N1Nc1ccccn1 (stereo not given),0.145
13,COCCOC(=O)N1C(=O)[C@@]2(c3ccccc31)[C@H](C(=O)NC[C@H](O)c1ccccc1)[C@H]1C(=O)O[C@H](c3ccccc3)[C@H](c3ccccc3)N1[C@@H]2c1ccc(O)cc1,0.804
14,CC1CC/C=C\[C@H]2OC34C=CCN(C(C)C)C(=O)[C@H]3N(CCO)C(=O)[C@@H]4C2C(=O)O1 (stereo not given in full),-0.163
15,CCOC(=O)C=Cc1cccc(C)c1O,-0.123
16,CCCCCCCCCCC(O)C1C=CC2C(=O)N(c3ccccc3)C(=O)C2N1Nc1ccc(C#N)cc1 (stereo not given),0.44
17,COCC(=C=CC[C@H](O)c1ccc(CO)o1)CCO,0.0057
